GLS inh: qHTS for Inhibitors of Glutaminase (GLS) | AID 624170, 2012 | Potency, µM (series often up to 45.5 µM), for the others: at the top dose activity change, negative = inhibition, most hits filed as inhibitors | 410,000 tested, 0.21% active | Glutaminase kidney isoform, mitochondrial (Homo sapiens), O94925 | GLS enzymatic activity, qHTS titration; further: potency means the concentration at half of the fitted maximal effect
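Enzyme dispensed in phosphate buffer (45 mM, pH 8.2, 0.02% Tween-20), compounds pinned in, then 1 mM L-glutamine solution and the glutamate oxidase–HRP–Amplex Red mix added; fluorescence read immediately and again after 30 min at room temperature.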
GCN5L2 inh: qHTS Assay for Inhibitors of GCN5L2 | 390,000 tested, 0.21% active | AID 504327, 2011 | GCN5L2 HAT assay, ThioGlo1 CoA-SH fluorescence | Potency, µM (highest dose often 58.9 µM), for inactives: at the top dose activity change, negative = inhibition, usual class: inhibitors | Histone acetyltransferase KAT2A (Homo sapiens), Q92830; further: potency means the concentration at half of the fitted maximal effect
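Free CoA generated was detected with ThioGlo1 (50uM) fluorescence at Ex340nm/Em540nm, read immediately and after 20 min at room temperature. Enzyme, 20 nM in HEPES pH 7.5 buffer, saw compounds 15 min before adding 75uM H3(1-25) peptide and 70uM acetyl-CoA.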
PI4K2A block: qHTS for small molecular inhibitors of PI4K2A; Phosphatidylinositol 4-kinase type 2-alpha (Homo sapiens), Q9BTU6; purified PI4K2A, ADP-Glo luminescence, 1 h; hits give low values; activity change, negative = inhibition, % at 76.9 µM; 420,000 tested, 0.13% active; in the data active means activity change below about -50%; inconclusive means mostly about -30% to -49%;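 further: -100% = wells without enzyme as full effect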
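In this quantitative HTS, ADP production by PI4K2A was quantified luminescently after 1 h at ambient temperature; 100 microM adenosine served as plate-quality control.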
PLK1 PBD block: qHTS for Inhibitors of PLK1-PDB (polo-like kinase 1 - polo-box domain): Primary Screen. Serine/threonine-protein kinase PLK1 (Homo sapiens), P53350. 360,000 tested, 2.8% active. Plk1 PBD binding of FITC phosphopeptide, fluorescence polarization. Potency, µM, inactives show max response, negative = inhibition, most hits filed as inhibitors; further: potency means the concentration at half of the fitted maximal effect; series mostly up to about 57 µM; nearly all actives have a fitted effect of over 65% in size
VDR inh: Inhibitors of the vitamin D receptor (VDR): qHTS; VDR-SRC2-3 peptide fluorescence polarization, 2 h; AID 504847, 2011; 400,000 tested, 0.93% active; Potency, µM, for inactives: max response, negative = inhibition, most hits filed as inhibitors; further: potency means the concentration at half of the fitted maximal effect
Target sequence (P11473 whole entry, looked up): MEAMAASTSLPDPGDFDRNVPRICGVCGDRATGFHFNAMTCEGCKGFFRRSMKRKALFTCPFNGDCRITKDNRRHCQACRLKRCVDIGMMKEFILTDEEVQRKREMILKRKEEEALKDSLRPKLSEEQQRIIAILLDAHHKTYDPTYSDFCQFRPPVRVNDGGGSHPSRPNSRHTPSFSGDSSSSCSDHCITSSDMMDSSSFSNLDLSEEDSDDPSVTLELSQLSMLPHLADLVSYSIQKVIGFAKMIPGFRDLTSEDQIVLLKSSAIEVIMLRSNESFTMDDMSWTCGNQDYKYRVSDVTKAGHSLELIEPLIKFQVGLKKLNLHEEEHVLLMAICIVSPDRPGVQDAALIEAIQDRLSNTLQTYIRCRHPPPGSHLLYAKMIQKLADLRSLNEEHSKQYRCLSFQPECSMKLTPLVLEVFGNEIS
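VDR–SRC2-3 interaction, FP format. Cmpds 23 nl via pintool, brief spin, 2 h ambient incubation.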
TbPYK confirm: qHTS of Trypanosoma Brucei Inhibitors: Confirmatory Assay for Cherry-picked Compounds; shares compounds with PLK1 PBD block; recombinant TbPYK, Kinase-Glo ATP luminescence; Potency, µM (series often up to 76.9 µM), without a hit: top-dose activity change, negative = inhibition, hits mostly inhibitors; 890 tested, 67% active; AID 720569, 2013; further: potency means the concentration at half of the fitted maximal effect; nearly all actives have a fitted effect of over 70% in size
TbPYK orthogonal: qHTS of Trypanosoma Brucei Inhibitors: Orthogonal Assay for Cherry-picked Compounds; recombinant TbPYK, ADP-Glo luminescence, 60 min; shares compounds with PLK1 PBD block; Potency, µM (series often up to 76.9 µM), for the others: top-dose activity change, negative = inhibition, usual class: inhibitors; 890 tested, 62% active; further: potency means the concentration at half of the fitted maximal effect; nearly all actives have a fitted effect of over 75% in size
* marks the source's active call; other numbers are inactive results; u = inconclusive; x = not tested or not shown. The list is not random: actives were taken first. Their share in the collection is about 3.1%. Unless noted, the call rests on the fitted dose curve; in most records, active means well fitted curve in the direction sought with a large enough effect; inconclusive means small, poorly fitted or top-dose-only effect, or another doubt; inactive means no such curve, though single readings can be large; an effect the other way counts as inactive or inconclusive. Unless noted, on the % scale 0 is the no-effect control and ±100 the full control effect.

SMILES	GLS inh	GCN5L2 inh	PI4K2A block	PLK1 PBD block	VDR inh	TbPYK confirm	TbPYK orthogonal
N#CC1=C2SCN(Cc3ccccc3)CN2C(=O)CC1c1ccc2c(c1)OCO2 (centres undefined)	-3.6%	-26.2%	-8.4	18.9µM*	50.1µM*	u	u
Cc1ccn2c(Nc3ccc4c(c3)OCCO4)c(-c3ccc(C)o3)nc2c1	-4.7%	-4.6%	0.3	x	-8.7%	x	x
CC(C)c1ccc(C2CC(=O)N3CN(Cc4ccco4)CSC3=C2C#N)cc1 (centres undefined)	-3.6%	u	-2.0	26.7µM*	39.8µM*	0.141µM*	0.447µM*
N#Cc1cc(NC(=O)C(=O)O)c(Cl)c(NC(=O)C(=O)O)c1	x	x	-2.2	x	x	x	x
O=C1C=CC2=C3c4cc(O)c(O)cc4CC3(O)COC2=C1O (centres undefined)	u	x	u	26.7µM*	u	7.08µM*	3.98µM*
O=C(CCSCCC(=O)NCc1ccco1)NCc1ccco1	-27.5%	-12.2%	u	21.2µM*	u	u	u
O=C(CSc1ccc(-c2nc3ccccc3[nH]2)cn1)N1CCN(C(=O)c2ccco2)CC1	-3.5%	-9.0%	-8.9	29.9µM*	u	u	u
CCN(CC)C(=O)c1oc(=O)c2ccccc2c1-c1ccc(C)cc1	x	x	1.5	x	x	x	x
CCOC(=O)CSc1nnc(-c2ccccc2)c(-c2ccccc2)n1	19.8%	-7.0%	1.7	-24.6%	5.6%	x	x
CCn1c(SCC(=O)N2CCCC2)nc2ccccc2c1=O	-2.8%	-2.3%	-3.7	-0.3%	1.1%	x	x
COc1ccc(/C=N\NC(=O)CN2CCN(Cc3ccccc3)CC2)cc1OCc1ccccc1	x	x	4.8	x	x	x	x
CC1(C)OC(=O)C2(Cc3ccc(Br)cc3N3CCCCC32)C(=O)O1 (centres undefined)	x	x	x	x	-3.8%	x	x
O=C(NC(=S)NNC(=O)c1ccccc1[N+](=O)[O-])c1ccc(Br)cc1	7.8%	-12.8%	0.2	u	-22.2%	u	u
COc1ccc(CN(C)C(C#Cc2ccccc2)Cc2ccccc2)c(OC)c1 (centres undefined)	x	x	-4.2	x	x	x	x
CCOC(=O)[C@@]12CCCC=C1N(CCc1ccc(Cl)cc1)C(=O)[C@H]2CC(=O)NCC1CCCCC1	x	x	-5.1	x	x	x	x
Cc1ccc(N=Nc2ccc3ccccc3c2O)cc1	-15.8%	2.3%	-11.3	u	10.5%	x	x
CC(C)c1cc2c(c(O)c1O)[C@@]13CCCC(C)(C)C1CC2OC3=O (some centres undefined)	-12.6%	u	-0.6	6.7µM*	u	1.78µM*	3.55µM*
S=C(NCc1cccc(Cl)c1)OC1CCC12CCC(c1ccccc1)CC2 (centres undefined)	x	x	0.4	x	x	x	x
COCCN=C1NN=C(c2ccc(C)c([N+](=O)[O-])c2)CS1	24.8%	-1.9%	-6.5	26.7µM*	u	u	u
CC(C)(C)NC(=O)NC(=O)CN1CCCCC1	-4.5%	1.3%	-6.0	-10.1%	-11.5%	x	x
CCN1CCN(c2nc(C)nc3c2sc(=S)n3C)CC1	-10.8%	-0.3%	1.1	2.99µM*	25.1µM*	5.62µM*	15.8µM*
C[C@@H]1CCCCO[C@H](CN(C)C(=O)C2CCCCC2)[C@@H](C)CN([C@H](C)CO)C(=O)c2cc(N(C)C)ccc2O1	-2.8%	x	-8.1	u	x	28.2µM*	u
O=C(COc1ccc(F)cc1)Nc1nc(-c2cccnc2)cs1	2.0%	x	-3.3	-27.2%	x	x	x
Cc1cccc(-n2c3c(cc(-c4nc(-c5ccc(Cl)cc5)cs4)c2=O)C(=O)CC(C)(C)C3)c1	-1.8%	1.9%	0.7	x	-10.9%	x	x
COC(=O)CSc1nnc([C@H](Cc2ccccc2)NC(=O)OC(C)(C)C)o1	0.9%	-10.9%	3.0	-0.3%	9.6%	x	x
SMILES	GLS inh	GCN5L2 inh	PI4K2A block	PLK1 PBD block	VDR inh	TbPYK confirm	TbPYK orthogonal
C=CCOc1ccc(/C=C2/C(=O)ON=C2C)cc1OC	19.6%	27.2%	2.2	2.38µM*	-14.2%	12.6µM*	u
COc1cc(N2C(=O)C=CC2=O)c(OC)cc1Cl	5.0%	u	8.4	2.99µM*	28.2µM*	4.47µM*	7.08µM*
Cc1ccc(S(=O)(=O)N(C)C[C@H]2OCCCC[C@@H](C)Oc3ccc(N(C)C)cc3C(=O)N([C@H](C)CO)C[C@@H]2C)cc1	-11.9%	x	5.7	-9.0%	x	7.08µM*	7.94µM*
CCc1ccc(OCC(=O)c2c(O)c3ccccc3oc2=O)cc1	15.3%	-8.9%	-8.7	-27.1%	-16.5%	x	x
COc1cc(C2CC(=O)N3CN(Cc4ccco4)CSC3=C2C#N)ccc1OCc1ccccc1 (centres undefined)	-17.1%	u	-4.8	u	u	u	1µM*
O=[N+]([O-])c1ccc(Cl)c2c1C1C=CCC1C(c1ccccn1)N2 (centres undefined)	-2.5%	-10.0%	u	-23.0%	u	x	x
COc1cc(Cl)c(S(=O)(=O)N2CCCC2)cc1Cl	4.0%	-1.4%	-5.5	-0.2%	1.0%	x	x
c1ccc(CN(CCN(Cc2ccccn2)Cc2ccccn2)Cc2ccccn2)nc1	x	-1.8%	x	x	5.1%	x	x
CCOC(=O)N1CCN(CCC(=O)c2ccc(OC)cc2)CC1	-0.3%	-8.6%	7.1	-20.3%	u	x	x
Cc1ccc(NC(=O)Nc2sc(=S)n(C)c2C)cc1	9.3%	0.2%	3.6	u	-11.4%	x	x
C=C1C[C@@H]2[C@H]3CCC4=CC(=O)C=C[C@]4(C)[C@@]3(F)[C@@H](O)C[C@]2(C)[C@]1(O)C(=O)COC(C)=O	-5.2%	x	x	x	x	x	x
CC(C)(C)OC(=O)N1O[C@H]2CC1[C@@H]1[C@@H]2N=NN1CCc1ccncc1	-2.2%	0.8%	-3.3	-5.3%	-18.4%	7.94µM*	14.1µM*
CCOCCCNC(=O)c1cc2c(s1)-c1ccccc1SC2	-3.3%	-0.2%	0.3	26.7µM*	u	10µM*	12.6µM*

From PubChem
